For 78 compounds, max activity results are on record in PubChem BioAssay AID1259418 (Broad Institute, 2018).

Screen size: about 3,400 compounds; about 840 (25%) were called active. Roughly 11% stayed inconclusive and do not appear here. Not all results are given here. Measured potencies and affinities stand elsewhere. Values without a mark were called inactive.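 How the source made its calls: active means fitted half-maximal concentration of signal decrease at or below twice the sample's top tested concentration; inconclusive means flat curve between -70 and -30 percent, or poor fit; inactive means flat within 30 percent, signal rise, or potency above limit.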

The experiment in a line: T. gondii growth inhibition with IFN-gamma, dose response, cell-based, ME49Luc, HeLa, luciferase, 72 h (AID 1259418). As to conditions: T. gondii ME49Luc in IFN-y HeLa, active compounds read low, -100% = high-dose IFN-γ control wells; at 19.5 µM unless noted.
Consider `Cc1ccccc1-c1noc(-c2nnn(Cc3nc(-c4cccc(Cl)c4)oc3C)c2C)n1`, for which the max activity was -11.4% [at 0.16 µM].

As for `Cc1noc(C)c1C1CCCN1Cc1cn(C(C)C)c2ccccc12` (stereo not drawn), the max activity is 17.5% [at 10 µM].

As to `Cc1cc(C2CCCN2Cc2cn(C(C)C)c3ccccc23)on1` (stereo not drawn), the max activity was 5.01%.

As to `Clc1ccc(CSc2nc(NC3CCCCC3)c3ccccc3n2)cc1`, the max activity was 26.1% [at 2.6 µM].

As to `CC(C)c1ccc(S(=O)(=O)N2CCC3(CC2)NCCN=C3NC2CCCCCC2)cc1`, the max activity was 17.1% [at 0.16 µM].

With `CC(C)c1ccc(S(=O)(=O)N2CCC3(CC2)NCCN=C3NC2CCCCC2)cc1`, the max activity is 20% [at 0.16 µM].

With `CC(C)c1ccc(S(=O)(=O)N2CCC3(CC2)NCCN=C3NC2CCCC2)cc1`, the max activity is -14.4% [at 10 µM].

Consider `Cc1ccc(-c2coc(-c3ccc(NC(=O)Nc4ccc(Cl)cc4)cc3)n2)cc1`, for which the max activity was 13.9% [at 0.16 µM].

In the case of `Cc1ccc(C)c(-c2coc(-c3ccc(NC(=O)Nc4ccc(C)c(F)c4)cc3)n2)c1`, the max activity was 15%.

With `CCc1ccccc1Nc1ncnc2c1cnn2-c1ccc(OC)cc1`, the max activity was 48.9%.

For the compound `Clc1ccc(-c2nc(N3CCN(c4ccccn4)CC3)c3ccccc3n2)cc1`, the max activity was -23.4% [at 1.35 µM].

Consider `COc1ccc(-c2nc(NCc3cccc(OC)c3)c3ccccc3n2)cc1`, for which the max activity was 17.2%.

As for `CCc1ccccc1NC(=O)N1CCN(Cc2nc(-c3ccc(C)cc3)oc2C)CC1`, the max activity is 29.1% [at 10 µM].

With `COc1ccc(-c2nc3c(s2)CN(C(=O)Nc2ccc(Cl)cc2)CC3)cc1OC`, the max activity is 10.2% [at 0.16 µM].

`CCOC(=O)CSC1=Nc2ccccc2C2=NC(CC(=O)NC3CCCCC3)C(=O)N12` (stereo not drawn): the max activity was -18.7% [at 10 µM].

As to `O=C1CCc2cc(S(=O)(=O)NCc3cccs3)cc3c2N1CCC3`, the max activity is 24.5%.

As for `O=C1CCc2cc(S(=O)(=O)NCc3ccccc3Cl)cc3c2N1CCC3`, the max activity was 22.6% [at 2.6 µM].

In the case of `CC1Cc2ccccc2N1S(=O)(=O)c1cc2c3c(c1)CCC(=O)N3CCC2` (stereo not drawn), the max activity is -11.1% [at 0.35 µM].

For `O=C1CCc2cc(S(=O)(=O)NCCC(c3ccccc3)c3ccccc3)cc3c2N1CCC3`, the max activity is 9.16%.

In the case of `O=C1CCc2cc(S(=O)(=O)N3CCCc4ccccc43)cc3c2N1CCC3`, the max activity was -12% [at 0.35 µM].

Regarding `O=C1CCc2cc(S(=O)(=O)N3CCC(Cc4ccccc4)CC3)cc3c2N1CCC3`, the max activity is 11.4% [at 1.35 µM].

For the compound `Cc1ccc(C2=NC3(CCN(CC(=O)Nc4c(C)cccc4C)CC3)NC2=O)cc1`, the max activity was 10.4% [at 0.16 µM].

`COc1ccc2c(c1)NC1(CCN(C(=O)CCC3CCCC3)CC1)c1cccn1-2`: the max activity is 10.2% [at 0.16 µM].

For `COc1ccc(C)cc1NC(=O)N1CCc2nc(-c3ccc(C)cc3)sc2C1`, the max activity was -14.6% [at 0.16 µM].

Turning to `CCOc1ccc(CCNc2nc(-c3ccc(OC)cc3)nc3ccccc23)cc1`, the max activity is -9.19% [at 0.35 µM].

As for `CCc1cc2c(N3CCC(C(N)=O)(N4CCCCC4)CC3)ncnc2s1`, the max activity was -27.2%.

Consider `CCOC(=O)CCNC(=O)Nc1ccc(-c2nc(-c3ccccc3)co2)cc1`, for which the max activity was -13.1% [at 1.35 µM].

On to `COC(=O)c1ccc(NC(=O)COc2nc(C)nc3ccccc23)cc1`, for which the max activity is 16% [at 2.6 µM].

As to `O=C(c1ccco1)N1CCC2(CC1)Nc1cc(F)ccc1-n1cccc12`, the max activity is 7.86% [at 0.16 µM].

`O=C(c1ccco1)N1CCN(c2nc(-c3ccc(Cl)cc3)nc3ccccc23)CC1`: the max activity is 16.5% [at 0.35 µM].

Take `Cc1ccc2c(c1C)-n1cccc1C1(CCN(C(=O)c3ccc(Cl)cc3)CC1)N2`: the max activity is -11.9% [at 0.16 µM].

In the case of `O=C(CC1Nc2c3ccccc3nc(=S)n2C1=O)NCCC1=CCCCC1` (stereo not drawn), the max activity is 25.3% [at 0.68 µM].

Take `O=C(CC1N=C2c3ccccc3N=C(SCc3ccccc3F)N2C1=O)NCc1ccco1` (stereo not drawn): the max activity was -17.8%.

Take `CC(C)(C)c1ccc(CSC2=Nc3ccccc3C3=NC(CCC(=O)NCc4ccco4)C(=O)N23)cc1` (stereo not drawn): the max activity is 15.7% [at 0.16 µM].

Take `Cc1ccc(CSC2=Nc3ccccc3C3=NC(CC(=O)NCc4ccco4)C(=O)N23)cc1` (stereo not drawn): the max activity was 10.3% [at 0.35 µM].

With `Cc1ccc(CSC2=Nc3ccccc3C3=NC(CCC(=O)NCc4ccco4)C(=O)N23)cc1` (stereo not drawn), the max activity was 39.1%.

Take `Cc1nc(OCC(=O)Nc2cccc(Cl)c2)c2ccccc2n1`: the max activity was -6.84% [at 0.35 µM].

In the case of `Cc1ccc(C)c(-c2coc(-c3ccc(NC(=O)C(C)(C)C)cc3)n2)c1`, the max activity is 13.3% [at 0.16 µM].

As to `COCCN1CCN(S(=O)(=O)c2ccccc2)Cc2cccnc21`, the max activity is 18.1%.

Regarding `COC(=O)c1ccc(Cl)cc1NC(=O)COc1nc(C)nc2ccccc12`, the max activity is 29% [at 0.16 µM].

`COc1ccc(C)cc1NC(=O)COc1nc(C)nc2ccccc12`: the max activity is 17.5% [at 0.68 µM].

In the case of `CCOC(=O)c1ccccc1NC(=O)COc1nc(C)nc2ccccc12`, the max activity is 26.7% [at 10 µM].

For `Cc1cc(C)cc(NC(=O)COc2nc(C)nc3ccccc23)c1`, the max activity was -16.7% [at 5 µM].

Consider `CCc1cccc(C)c1NC(=O)COc1nc(C)nc2ccccc12`, for which the max activity is 13.2% [at 0.68 µM].

As for `COc1ccc(OC)c(NC(=O)COc2nc(C)nc3ccccc23)c1`, the max activity was 27.6% [at 2.6 µM].

Turning to `Cc1nc(OCC(=O)Nc2cccc(Br)c2)c2ccccc2n1`, the max activity is 18% [at 0.35 µM].

With `Cc1cc(C)c(NC(=O)COc2nc(C)nc3ccccc23)c(C)c1`, the max activity was -16.7% [at 0.68 µM].

Take `CCOc1cccc(CC(=O)N2CCC3(CC2)Nc2cc(F)ccc2-n2cccc23)c1OCC`: the max activity is 11.6% [at 0.35 µM].

With `O=C(NCCc1csc(-c2ccccc2)n1)[C@H]1CSCN1C(=O)Cc1ccc(F)cc1`, the max activity is 10.7% [at 10 µM].

With `Cc1ccc(C)c(-c2coc(-c3ccc(NC(=O)NCc4ccc(F)cc4)cc3)n2)c1`, the max activity is -8.97% [at 1.35 µM].

As to `CCOc1ccc(C(=O)N2CCC3(CC2)Nc2ccc(C)c(C)c2-n2cccc23)cc1`, the max activity is -13.2%.

For the compound `Cc1cccc(C(=O)Nc2c(C(=O)NCc3ccccn3)[nH]c3ccccc23)c1`, the max activity is 17.8% [at 2.6 µM].

Turning to `CN(C)CCN1CCC2(CCCN(C(=O)C3CCOC3)C2)C1=O` (stereo not drawn), the max activity is 39.4%.

In the case of `Cc1cccc(-c2nc(Cn3nnc(-c4nc(-c5ccccc5C)no4)c3C)c(C)o2)c1`, the max activity is 5.08% [at 0.35 µM].

`O=C(Nc1ccc(-c2nc(-c3cccc(Br)c3)co2)cc1)c1ccco1`: the max activity is 21.7%.

For `O=C(NCCc1csc(-c2ccccc2)n1)[C@H]1CCCN1C(=O)COc1ccccc1`, the max activity was -18.8%.

On to `Cc1nc(OCC(=O)Nc2ccc3c(c2)OCO3)c2ccccc2n1`, for which the max activity was 12.1% [at 5 µM].

On to `Cc1nc(OCC(=O)Nc2ccc(Cl)cc2F)c2ccccc2n1`, for which the max activity is -13% [at 0.16 µM].

For the compound `Cc1nc(OCC(=O)Nc2ccccc2)c2ccccc2n1`, the max activity was 12.4% [at 0.16 µM].

As for `COc1cc(NC(=O)COc2nc(C)nc3ccccc23)cc(OC)c1`, the max activity was -12.3% [at 0.35 µM].

Regarding `Cc1nc(OCC(=O)Nc2ccc(F)cc2)c2ccccc2n1`, the max activity was 17.7% [at 10 µM].

Consider `Cc1nc(OCC(=O)Nc2ccc(F)cc2F)c2ccccc2n1`, for which the max activity was -20.9% [at 1.35 µM].

As to `CCc1nc(OCC(=O)NCc2ccc3c(c2)OCO3)c2ccccc2n1`, the max activity was 11.9% [at 0.35 µM].

Regarding `COc1ccc(NC(=O)COc2nc(C)nc3ccccc23)cc1`, the max activity was 19.3% [at 0.68 µM].

With `O=C(Cc1ccc(F)cc1)N1CCC2(CC1)Nc1cc(F)ccc1-n1cccc12`, the max activity was 16% [at 0.16 µM].

As for `O=C(NCc1ccccc1)Nc1ccc(-c2nc(-c3ccccc3)co2)cc1`, the max activity is 42.6%.

As for `CC(C)c1cc(C2CCCN2C(=O)Cn2nc(C(F)(F)F)c3c2CCCC3)on1` (stereo not drawn), the max activity was 9.58% [at 2.6 µM].

In the case of `Cc1cc(C2CCCN2C(=O)Cn2nc(C(F)(F)F)c3c2CCCC3)on1` (stereo not drawn), the max activity was -9.58% [at 0.16 µM].

As for `CCc1cc(C2CCCN2C(=O)Cn2nc(C(F)(F)F)c3c2CCCC3)on1` (stereo not drawn), the max activity was 14.3% [at 0.16 µM].

Consider `Cc1cc(C2CCCN2C(=O)Cn2nc(C(F)(F)F)cc2C)no1` (stereo not drawn), for which the max activity is 11.8% [at 2.6 µM].

As for `CC(C)c1cc(C2CCCN2C(=O)Cn2nc(C(F)(F)F)c3c2CCCC3)no1` (stereo not drawn), the max activity is 6.95% [at 0.16 µM].

Consider `CCCc1cc(C2CCCN2C(=O)Cn2nc(C(F)(F)F)cc2C)no1` (stereo not drawn), for which the max activity is 9.64% [at 1.35 µM].

Consider `COCCCNC(=O)Cn1c(=O)c(S(=O)(=O)c2ccccc2)cc2ccccc21`, for which the max activity is -8.44% [at 0.35 µM].

For the compound `Cc1ccc(-c2nc3c(s2)CN(S(=O)(=O)c2ccc(Cl)cc2)CC3)cc1`, the max activity is 6.55% [at 10 µM].

As to `COc1cccc(CC(=O)N2CCC3(CC2)Nc2cc(OC)ccc2-n2cccc23)c1`, the max activity is 12.8% [at 0.35 µM].

With `COc1ccc(CCNc2nc(SCc3cc(=O)n4cc(Cl)ccc4n3)nc3ccccc23)cc1OC`, the max activity is 12.8%.

`Cc1ccc(Cn2c(CN3CCC(C(=O)NCc4cccnc4)CC3)cc3ccccc32)cc1`: the max activity is 16.6% [at 2.6 µM].

`CN1C[C@H]2CN(Cc3ccc4c(c3)OCO4)CCC[C@@]2(C(=O)O)C1`: the max activity was 12.4%.
